We go through 14 compounds from PubChem BioAssay (NCI).

About 83,000 compounds went through this panel and 20% of them were active in at least one assay; those are over-represented in the sample as a whole.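 Interpretation: 100, growth as untreated; towards 0, rising growth inhibition; 0, no net growth; 0 to -100, cell death. Compounds scoring below 10 were considered active.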 Values without a mark were called inactive. The source made the active and inactive calls.

The test system of this experiment is MDA-MB-468 breast. Kind of experiment: NCI-60 one-dose screen, 48 h (100 = growth as untreated, 0 = no growth, -100 = all killed). The note with it: 10 µM unless noted.
For `CCNC(=O)CCCCC(=O)c1c(C)[nH]c(/C=C2\N=C(c3ccc[nH]3)C=C2OC)c1C`, the growth is -22.7% (active).
On to `Cc1cc(N(CCNc2ccnc3cc(Cl)ccc23)Cc2ccco2)nc(Cl)n1`, for which the growth is -33.5% (active).
On to `Nc1ccn(C2CC(O)C(CO)O2)c(=O)n1` (centres undefined), for which the growth is 103%.
As to `CC1(c2ccccc2O)NN=C(/N=C/c2cccc([N+](=O)[O-])c2)N1C(Cc1c[nH]c2ccccc12)C(=O)O` (centres undefined), the growth is 103%.
For the compound `O=S1(=O)N(Cc2ccccc2)[C@@H](Cc2ccccc2)C2O[C@H]2[C@H](Cc2ccccc2)N1Cc1ccccc1` (some centres undefined), the growth is 6.52% (active).
In the case of `CCCCNC(=O)Oc1ccc(/C(=C(/C)Cc2ccc(OC)cc2)c2ccc(OCCN(CC)CC)cc2)cc1`, the growth is 76.3%.
Consider `Nc1ncnc(Nc2ccccc2)n1`, for which the growth is 108%.
As to `COc1cc2nc(N3CCCC3)nc(Nc3ccccc3)c2cc1OC`, the growth is -38.2% (active).
In the case of `COC(=O)c1c2c(c(C)[n+]([O-])c1C)C(=O)C=C(NCc1ccc(F)c(F)c1)C2=O`, the growth was -78.4% (active).
`CCN(C(=O)CN1CCN(c2cc3c(cc2F)c(=O)c(C(=O)O)cn3CC)CC1)c1nc(-c2ccccc2)cs1`: the growth was -7.7% (active).
Consider `Nc1nc(N)c2c(n1)NC(c1ccc(Cl)cc1)CC(c1ccc(Nc3nc(NCCO)nc(N4CCOCC4)n3)cc1)=N2` (centres undefined), for which the growth was 73.7%.
As to `COc1cccc2cc(-c3cc4ccccc4[nH]3)c(=NC(=O)c3ccc(Cl)cc3)oc12`, the growth is 75%.
As to `CCCCCCN(CCCCCC)CCCNc1nccc2ccccc12`, the growth was -6.34% (active).
Regarding `CCCCCCC(C)(O)c1ccccc1` (centres undefined), the growth is 117%.
